According to PubChem BioAssay (NCI):
Compounds without any hit were thinned out: in the full panel of roughly 79,000, 15% have a hit. Activity calls are given as the source filed them. Rule as the data show it: active = growth inhibition above about 70%; inactive = the rest.

What was measured:
[1] = NCI Yeast Anticancer Drug Screen. Data for the wt1 strain (AID 149);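 also: 0% = growth of vehicle-treated wt1 cultures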; conditions: S. cerevisiae wt1 strain (SPY 50644) growth inhibition, stronger effect = higher value
Summary of the method: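 Using yeast strain wt1, compound-induced growth inhibition was determined against vehicle-treated cultures.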

[2] = NCI Yeast Anticancer Drug Screen. Data for the rad50EPP+ strain (AID 151);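 also: 0% = growth of vehicle-treated control cultures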; conditions: S. cerevisiae rad50 mutant strain, stronger effect = higher value
Summary of the method: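 Compounds were applied to the rad50EPP+ yeast strain, which bears a defined DNA repair alteration, and growth inhibition was determined relative to vehicle-treated cultures.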

[3] = NCI Yeast Anticancer Drug Screen. Data for the mgt1 strain (AID 153); conditions: S. cerevisiae mgt1 mutant growth inhibition, stronger effect = higher value
Summary of the method: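 Strain: mgt1 yeast, one of a set carrying defined DNA damage repair or cell cycle control alterations. Compound-treated growth compared with vehicle.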

[4] = NCI Yeast Anticancer Drug Screen. Data for the rad50 strain (AID 155);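 also: 0% = growth of vehicle-only cultures of the same strain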; conditions: S. cerevisiae rad50 strain growth inhibition, stronger effect = higher value
Summary of the method: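 Relative growth inhibition (compound vs vehicle) was measured in yeast with a defined repair-gene alteration.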

[5] = NCI Yeast Anticancer Drug Screen. Data for the mec2-1 strain (AID 157); conditions: S. cerevisiae mec2-1 strain, stronger effect = higher value
Summary of the method: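 Strain: mec2-1 (DNA repair/cell cycle alteration). Compound exposure, then growth measured; inhibition expressed relative to vehicle.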

[6] = NCI Yeast Anticancer Drug Screen. Data for the rad14 strain (AID 159);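 also: 0% = growth of vehicle-treated control cultures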; conditions: S. cerevisiae rad14 strain growth inhibition, stronger effect = higher value
Summary of the method: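 Screen for anticancer potential: a yeast strain altered in DNA damage repair is grown with compound, and reduced growth is quantified against vehicle controls.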

[7] = NCI Yeast Anticancer Drug Screen. Data for the sgs1 mgt1 strain (AID 161);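 also: 0% = growth of cultures given vehicle only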; conditions: S. cerevisiae sgs1 mgt1 strain, stronger effect = higher value
Summary of the method: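 Read-out: growth inhibition vs vehicle controls. Cells: mutant yeast strain deficient in DNA damage repair.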

[8] = NCI Yeast Anticancer Drug Screen. Data for the CLN2oe strain (AID 163);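 also: 0% = growth of vehicle-only control cultures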; conditions: S. cerevisiae CLN2oe strain, stronger effect = higher value
Summary of the method: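 Growth of a genetically modified yeast strain is measured after compound exposure and compared with cultures given vehicle alone.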

[9] = NCI Yeast Anticancer Drug Screen. Data for the cln2 rad14 strain (AID 165);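 also: 0% = growth equal to vehicle treated cultures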; conditions: S. cerevisiae cln2 rad14 strain, stronger effect = higher value
Summary of the method: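 Compounds are applied to the cln2 rad14 yeast strain, and growth is then compared with that of vehicle-treated cultures to give inhibition.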

[10] = NCI Yeast Anticancer Drug Screen. Data for the bub3 strain (AID 167); conditions: S. cerevisiae bub3 mutant strain, stronger effect = higher value
Summary of the method: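 Screening used yeast with an engineered genetic alteration affecting cell cycle control. Compound-exposed cultures were compared with vehicle cultures, and reduced growth was taken as inhibition.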

[11] = NCI Yeast Anticancer Drug Screen. Data for the wt2 strain (AID 169);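 also: 0% = growth of vehicle-treated yeast cultures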; conditions: S. cerevisiae wt2 strain growth inhibition, stronger effect = higher value
Summary of the method: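 This strain belongs to a panel of yeast strains with defined genetic alterations in DNA damage repair or cell cycle control. Compounds are applied, and growth inhibition is measured against vehicle-treated cultures.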

[12] = NCI Yeast Anticancer Drug Screen. Data for the mlh1 strain (AID 171);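 also: 0% = growth of vehicle-treated control cultures of the same strain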; conditions: S. cerevisiae mlh1 strain growth inhibition, stronger effect = higher value
Summary of the method: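 Growth of the mutant yeast strain after compound exposure, expressed as inhibition relative to vehicle-only controls.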

[13] = NCI Yeast Anticancer Drug Screen. Data for the mlh1 rad18 strain (AID 175); conditions: S. cerevisiae mlh1 rad18 strain growth inhibition, stronger effect = higher value
Summary of the method: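 Read-out is yeast growth inhibition, calculated against vehicle-only controls. The compound was applied to a strain engineered with DNA damage repair alterations.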

[14] = at 5.0 µM (retest, dose inferred, filed as 0.5)
[15] = at 50.0 µM (retest, dose inferred, filed as 5.0)

Measured: growth inhibition

COc1ccc(/C=C2\CCc3ccccc3C2=O)cc1OC
inactive: [1]; at 1.2 µM -13% | [1]; at 3.7 µM -2% | [1]; at 11.0 µM -11% | [1]; at 33.0 µM 24% | [2]; at 1.2 µM -24% | [2]; at 3.7 µM -26% | [2]; at 11.0 µM 1% | [2]; at 33.0 µM 32% | [2]; at 100.0 µM 40% | [3]; at 1.2 µM 2% | [3]; at 3.7 µM 5% | [3]; at 11.0 µM 21% | [3]; at 33.0 µM 67% | [4]; at 1.2 µM 3% | [4]; at 3.7 µM -2% | [4]; [14] 36% | [4]; at 11.0 µM -1% | [4]; at 33.0 µM 22% | [4]; [15] 51% | [5]; at 1.2 µM -36% | [5]; at 3.7 µM -8% | [5]; [14] -11% | [5]; at 11.0 µM -22% | [5]; at 33.0 µM 24% | [5]; [15] 66% | [5]; at 50.0 µM 60.3% | [6]; at 1.2 µM -16% | [6]; at 3.7 µM -13% | [6]; at 11.0 µM -20% | [6]; at 33.0 µM 19% | [7]; [14] 37% | [7]; [15] 68% | [8]; at 1.2 µM 21% | [8]; at 3.7 µM 22% | [8]; at 11.0 µM 29% | [8]; at 33.0 µM 37% | [9]; [14] 23% | [9]; [15] 48% | [9]; at 50.0 µM 60.9% | [10]; at 1.2 µM 24% | [10]; at 3.7 µM 29% | [10]; [14] 25% | [10]; at 11.0 µM 51% | [11]; at 1.2 µM -38% | [11]; at 3.7 µM -25% | [11]; at 11.0 µM -28% | [11]; at 33.0 µM 53% | [12]; at 1.2 µM 20% | [12]; at 3.7 µM 29% | [12]; at 11.0 µM 26% | [13]; [14] 10% | [13]; at 50.0 µM 63.5%
active: [1]; at 100.0 µM 88% | [3]; at 100.0 µM 89% | [4]; at 50.0 µM 83.3% | [4]; at 100.0 µM 82% | [5]; at 100.0 µM 90% | [6]; at 100.0 µM 80% | [7]; at 50.0 µM 84.8% | [8]; at 100.0 µM 92% | [10]; at 33.0 µM 76% | [10]; [15] 95% | [10]; at 50.0 µM 87.6% | [10]; at 100.0 µM 94% | [11]; at 100.0 µM 91% | [12]; at 33.0 µM 79% | [12]; at 100.0 µM 91% | [13]; [15] 91%
